A selection: hits, their analogues and other compounds. The true share with any hit is near 2.7%.
GLP1R cytotox: cytotoxicity counter-screen for GLP-1 receptor inverse agonists; HEK293 cAMP-luciferase reporter cells, luminescence, 24 h; Potency, µM (titrated, usually from 38.3 µM), inactives show top-dose activity change, negative = inhibition, most hits filed as inhibitors; 410,000 compounds, 0.13% hits; AID 624418;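 also: loss of luciferase light is scored as toxicity; % is scaled to controls: 0 for no effect and ±100 for the full control effect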
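To flag toxic compounds, the library was rerun on cells for 24 hr at 37 deg C and 5% CO2. Viability-linked luminescence was captured 12 min after adding luciferase detection reagent.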
a7 integrin act: activates integrin-mediated alleviation for muscular dystrophy; alpha7betagal myoblasts, beta-gal FDG fluorescence, 48 h; Potency, µM (titrated, usually from 38.3 µM), inactives show top-dose activation, usual class: activators; 350,000 compounds, 0.064% hits;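 also: 100% = response of the positive control SU9516; nearly all actives have a fitted effect of over 60% in size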
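alpha7betagal+/- myoblasts (passage 13, 250/well) treated 48 h at 37C with compounds at 1:260 dilution of DMSO stock. Lysed, then beta-galactosidase activity read as FDG fluorescence (ex 480/em 540) after 30 min, with pre-read for autofluorescence.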
GLP1R inv ag: GLP-1 receptor (human) inverse agonism. P43220. HEK293 GLP-1R CRE-luciferase, luminescence, 24 h; GLP-1R form is constitutively active. Potency, µM (titrated, usually from 38.3 µM), without a hit: top-dose activity change, negative = inhibition, actives largely listed as inhibitors. 410,000 compounds, 1.6% hits. AID 624417; also: % is scaled to controls: 0 for no effect and ±100 for the full control effect; nearly all actives have a fitted effect of over 55% in size
Target sequence (P43220 whole entry, looked up): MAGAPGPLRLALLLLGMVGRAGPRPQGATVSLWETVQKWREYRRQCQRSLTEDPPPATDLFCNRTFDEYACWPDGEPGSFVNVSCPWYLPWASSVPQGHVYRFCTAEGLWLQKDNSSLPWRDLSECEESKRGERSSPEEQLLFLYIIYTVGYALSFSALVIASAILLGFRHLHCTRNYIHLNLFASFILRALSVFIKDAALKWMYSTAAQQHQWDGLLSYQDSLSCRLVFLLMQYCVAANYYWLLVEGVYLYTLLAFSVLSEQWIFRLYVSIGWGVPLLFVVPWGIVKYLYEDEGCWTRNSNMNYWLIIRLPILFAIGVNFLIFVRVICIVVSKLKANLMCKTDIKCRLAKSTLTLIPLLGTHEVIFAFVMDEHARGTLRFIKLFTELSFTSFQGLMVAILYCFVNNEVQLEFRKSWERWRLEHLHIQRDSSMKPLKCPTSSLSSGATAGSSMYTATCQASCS
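GLP-1R inverse agonism mode: basal reporter luminescence in engineered HEK293 cells measured after one day of compound exposure at 37 deg C, with a 12 min room-temperature detection step.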
BRCA1 expr act: increases BRCA1 expression | MCF7-BRCA1-FFLuc reporter, luminescence, 48 h; response scale: scaled: vehicle 0%, 10 µM genistein 100% | 380,000 compounds, 1.1% hits | Potency, µM (titrated, usually from 46.1 µM), inactives show top-dose activation, usual class: activators; also: nearly all actives have a fitted effect of over 80% in size
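MCF7 cells carrying a BRCA1-firefly luciferase reporter (2000 cells/well, phenol-red free MEM) were attached for 2 h at 37 °C, then given compounds for 48 h. Luminescence was read 15 min after luciferase reagent; activity normalized to genistein (10 microM) and DMSO.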
GLP1R ag: GLP-1 receptor (human) agonism | P43220 | HEK293 GLP-1R CRE-luciferase, luminescence, 4-6 h; cells express a hypersensitive GLP-1R form | Potency, µM (titrated, usually from 45.6 µM), for the others: at the top dose activation, usual class: activators | 380,000 compounds, 0.007% hits; also: % of control where 0% means no effect
* hit, by the source's call; ? = inconclusive; nt = no result shown; [ ] = another dose, or the depositor's remark. Calls follow the shape of the dose curve; as a rule, active = well fitted curve in the direction sought with a large enough effect; inconclusive = small, poorly fitted or top-dose-only effect, or another doubt; inactive = no such curve, though single readings can be large; an effect the other way counts as inactive or inconclusive. Potency is read from the fitted curve at half-maximal effect.

SMILES	GLP1R cytotox	a7 integrin act	GLP1R inv ag	BRCA1 expr act	GLP1R ag
Cc1ccc(-n2ncc3c(N4CCCCCC4)ncnc32)cc1	-1.4%	nt	?	nt	nt
Cc1cccc(Cn2c(-c3cccc(Br)c3)nc3ccccc32)c1	7.8%	nt	10µM*	nt	nt
C#CC(C)(CC)NC(=O)c1cc2c(n(-c3ccc(Cl)cc3)c1=O)CC(C)(C)CC2=O (configuration not stated)	-13.8%	nt	-26.9%	-14.4%	-6.7%
CCOc1ccc(-c2c(C)nn3c(C)c(C(=O)NC(C)c4ccccc4)cnc23)cc1OCC (configuration not stated)	-4.1%	nt	-9.2%	nt	nt
O=C(ONC1=NCCCCC1)c1cccc([N+](=O)[O-])c1	11.2µM*	-7.8%	?	-47.7%	14.3%
CCOc1ccc(C2C(=O)N(C3CCCCC3)CC(=O)N2C2CCCC2)cc1OC (configuration not stated)	0.2%	nt	-1.3%	nt	nt
CC(C)CN(/C=N/c1sc2c(c1C#N)CCCCC2)CC(C)C	-12.9%	-6.9%	?	-10.5%	-7.0%
CCOc1ccc(CNc2cc(C)nc3nc(-c4cccc(C)c4)nn23)cc1OC	1.2%	nt	13.2%	nt	nt
N#Cc1cccc(NC(=O)CSc2nnc(-c3n[nH]c4ccccc34)o2)c1	-15.4%	-15.2%	-2.6%	38.0%	8.7%
COc1ccc(CNC(=S)NC(C)CCc2ccccc2)cc1 (configuration not stated)	?	0.4%	10µM*	9.6%	-1.4%
CC(C)c1ccc(CCNC(=O)c2ccc([N+](=O)[O-])cc2)cc1	-15.6%	5.1%	3.55µM*	-0.8%	13.4%
CC(C)COc1ccc(C(=O)Nc2ccc(SC(F)F)cc2)cc1	0.4%	6.6%	-20.2%	8.91µM*	-7.8%
CCNC(=O)COC(=O)c1cc(-c2ccco2)nc2ccccc12	2.3%	5.62µM*	-14.5%	0.5%	-5.7%
Cc1occc1C(=O)NNC(=O)c1ccccc1C(=O)O	4.2%	14.5%	3.0%	10µM*	7.0%
COc1ccc(NC(=O)c2sc3nc4c(c(-c5ccc(OC)cc5)c3c2N)C(=O)CC(C)(C)C4)cc1	9.0%	nt	-8.1%	nt	nt
COc1ccc2cc(C(=O)C3CCCN(Cc4cccc(C)n4)C3)ccc2c1 (configuration not stated)	3.16µM*	-19.9%	4.47µM*	0.0%	11.3%
O=C(c1ccccc1)C(Nc1cccc([N+](=O)[O-])c1)c1ccccc1 (configuration not stated)	-1.9%	-0.8%	7.94µM*	-29.5%	20.6%
CN1CCN(c2ccc3sc(-n4ccc5ccccc54)nc3c2)CC1	3.3%	-7.7%	6.31µM*	-9.4%	11.0%
CC(C)c1ccc(NC(=O)CSC2=Nc3ccccc3C3=NC(CCC(=O)NCc4cccs4)C(=O)N23)cc1 (configuration not stated)	19.5%	nt	-13.9%	nt	nt
Cc1cc(Cl)ccc1OCC(=O)N(Cc1ccco1)Cc1ccccc1F	7.1%	nt	11.2µM*	nt	nt
Cc1ccc(N2CC(NC(=O)c3cc4ccccc4o3)CC2=O)cc1 (configuration not stated)	-1.9%	nt	22.0%	nt	nt
COCCCNC(=O)C(C)n1c2ccccc2c2cnn(C)c(=O)c21 (configuration not stated)	2.3%	nt	5.6%	18.2%	nt
CN(CC(=O)NCCc1ccc(F)cc1)Cc1ccc(Br)cc1	4.9%	7.5%	10µM*	-24.4%	21.4%
CCNC(=O)NCCCOc1cccc(CN2CCCCC2)c1	nt	nt	nt	nt	5.3%
Cc1ccc(OCC(=O)Nc2ccc([N+](=O)[O-])cc2)cc1	-6.9%	-10.4%	-14.0%	-6.8%	0.0%
SMILES	GLP1R cytotox	a7 integrin act	GLP1R inv ag	BRCA1 expr act	GLP1R ag
O=C(CNC(=S)N(Cc1ccccc1)Cc1ccccc1F)NCCc1ccc(Cl)cc1	-29.3%	-28.7%	3.98µM*	-82.4%	8.2%
O=c1c2ccccc2nc2ccc(NCc3ccco3)nn12	12.7%	-35.7%	56.1%	3.55µM*	1.3%
O=[N+]([O-])c1nn(-c2ccc3c(c2)OCCO3)n(O)c1=Nc1ccc(Cl)cc1	?	16.1%	?	-81.5%	-10.9%
COc1cc([N+](=O)[O-])ccc1NC(=O)NCC1CCN(Cc2ccc(Cl)cc2)CC1	?	-53.1%	10µM*	-35.1%	0.9%
COCCN(Cc1ccccc1)C(=O)c1cccc(S(=O)(=O)N2CCN(Cc3ccccc3)CC2)c1	2.3%	-30.8%	14.1µM*	-62.0%	4.3%
Fc1ccc(-c2nc(-c3c[nH]c4ccccc34)cs2)cc1	nt	nt	nt	8.4%	nt
Clc1ccccc1OCCn1nnc2ccccc21	-7.6%	-18.1%	-17.1%	11.2µM*	-2.3%
O=S(=O)(Nc1ccc2oc3c(c2c1)CCCC3)c1cc(Cl)ccc1Cl	2.2%	nt	11.2µM*	nt	nt
COc1ccccc1CN1CCN(C(=O)c2cccc3ccccc23)CC1	3.7%	?	11.2µM*	-15.9%	-6.7%
COc1ccc(CNS(=O)(=O)c2cc3c(cc2Cl)N(C(C)=O)CCO3)cc1	-2.3%	nt	5.5%	nt	nt
CS(=O)(=O)Nc1ccc(C2=NN(S(C)(=O)=O)C(c3ccc4c(c3)OCO4)C2)cc1 (configuration not stated)	8.5%	6.0%	10.7%	4.47µM*	-1.5%
CCC(=O)N1c2ccccc2CC1C(=O)NCc1cccc(OC)c1OC (configuration not stated)	19.2%	nt	15.0%	nt	nt
CC(=O)c1ccc(NC(=S)N(CCCN(C)C)Cc2ccccc2)cc1	-6.7%	-11.0%	?	-0.3%	7.3%
CC(C)c1cnc2c(c1SCC(=O)N1CCCCC1)c(=O)n(C)c(=O)n2C	-17.1%	nt	24.0%	nt	nt
CCOc1ccc(NC(=O)C2CCC(CNS(=O)(=O)c3ccc(Br)s3)CC2)cc1 (configuration not stated)	9.6%	nt	1.2%	nt	nt
O=C(COc1ccccc1C(=O)Nc1ccccc1)Nc1ccc(-c2ccccc2)cc1	nt	nt	nt	38.5%	nt
CCCCCCn1cnc2c(oc3nc4c(cc32)CCCC4)c1=O	1.1%	?	23.4%	3.55µM*	-4.6%
CCSc1nnc(NC(=O)c2ccccc2)s1	2.8%	10.5%	3.0%	78.4%	-3.7%
Cc1cccc(NC(=O)CSc2nnc(-c3ccccc3C)o2)c1	1.6%	8.9%[7.66 µM]	2.8%	12.6µM*	7.5%
COc1ccc(-c2nc(CCNC(=O)c3ccccc3)cs2)cc1OC	-8.0%	nt	49.4%	nt	nt
C/C(=N\NC(=S)NCc1ccccc1)c1ccc2c(c1)OCCO2	?	16.6%	10µM*	-0.8%	?
CCOCCc1nn2c(=O)cc(COC(=O)c3ccccc3NC(=O)c3ccccc3F)nc2s1	4.7%	nt	-2.5%	nt	nt
